Screening results deposited in PubChem by National Center for Advancing Translational Sciences (NCATS).
ELG1 DNA repair: qHTS screen for small molecules that inhibit ELG1-dependent DNA repair in human embryonic kidney (HEK293T) cells expressing luciferase-tagged ELG1; Potency, µM (highest dose often 46.1 µM), most hits filed as inhibitors; 2.3% of 330,000 active; HEK293T ELG1-luciferase reporter, luminescence, 16 h; DNA damage induced by 5-fluorouridine; further: nearly all actives have a fitted effect of over 55% in size
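HEK293T cells expressing luciferase-tagged ELG1 (2,000/well) received 5-Fluorouridine plus compound or DMSO for 16 hr at 37 °C. Luciferase was read by ONE-Glo luminescence after 30 min at room temperature.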
MCF10A rereplic: A quantitative high throughput screen for small molecules that induce DNA re-replication in MCF 10a normal breast cells | 2.9% of 350,000 active | MCF 10A DNA re-replication, Hoechst nuclear intensity, 48 h | Potency, µM (series often up to 46.1 µM), usual class: activators; further: nearly all actives have a fitted effect of over 50% in size
SW480 rerep: A quantitative high throughput screen for small molecules that induce DNA re-replication in SW480 colon adenocarcinoma cells | AID 624297, 2012 | Potency, µM (top dose mostly 46.1 µM), actives largely listed as activators | 1.8% of 340,000 active | SW480 DNA re-replication, Hoechst DNA content imaging, 48 h; further: nearly all actives have a fitted effect of over 55% in size
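Quantitative HTS format with DMSO vehicle controls; 48 hr drug incubation at 37 C, then 40 min Hoechst staining and scanning imager measurement at 405 nm excitation.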
KB-V1 cytotox: qHTS assay for MDR1-selective chemotherapeutics: Primary screen using the drug-selected MDR subline cells KB-V1; KB-V1 MDR cells viability, CellTiter-Glo, 72 h; Potency, µM (titrated, usually from 46.1 µM), usual class: cytotoxic; 3.4% of 400,000 active; AID 1347076, 2019; further: nearly all actives have a fitted effect of over 60% in size
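Cells of the MDR subline KB-V1 are plated, dosed with compound at multiple concentrations, and incubated 72 h at 37 degrees C; CellTiter-Glo is then added and luminescence read after 10 min.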
KB-3-1 cytotox: qHTS assay for MDR1-selective chemotherapeutics: Primary screen using the parental adenocarcinoma cell KB-3-1; KB-3-1 viability, CellTiter-Glo ATP luminescence, 72 h; Potency, µM (doses to about 46.1 µM), hits mostly cytotoxic; 1.4% of 400,000 active; AID 1347075, 2019; further: nearly all actives have a fitted effect of over 60% in size
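Using CellTiter-Glo luminescence, growth of non-resistant KB-3-1 adenocarcinoma cells is assessed 72 h after pin-tool compound addition at 37 °C. Normalized responses across the concentration series yield fitted curves.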
A number is an active result; . = inactive; ? = inconclusive; / = no result shown; [ ] = dose if it differs, or a comment. An excerpt weighted towards active compounds, which were near 8.2% of everything screened. The call rests on the fitted dose curve; in most records, active means well fitted curve in the direction sought with a large enough effect; inconclusive means small, poorly fitted or top-dose-only effect, or another doubt; inactive means no such curve, though single readings can be large; an effect the other way counts as inactive or inconclusive.

SMILES | ELG1 DNA repair | MCF10A rereplic | SW480 rerep | KB-V1 cytotox | KB-3-1 cytotox
Cc1nnc2c(N3CCN(c4ccccc4F)CC3)nc3ccccc3n12 | / | / | / | . | .
COc1ccc(N(C(=O)c2ccncc2)S(=O)(=O)c2ccc3c4c(cccc24)C(=O)N3C)cc1 | . | . | . | . | .
Cn1c(=O)[nH]c(=O)c2c1nc(N1CCCC1)n2CCCSc1nnnn1-c1ccccc1 | ? | ? | . | 6.5µM | .
O=S(Cc1ccc(Cl)cc1)CC(O)(c1ccccc1)c1ccccc1 (stereo unspecified) | . | . | . | . | .
CC(C(=O)Nc1ccccc1-c1ccccc1)N1CCN(S(=O)(=O)c2ccccc2)CC1 (stereo unspecified) | . | ? | . | 2.91µM | .
CCCCn1c2c(c(=N)c3c1CCC3)CCC2 | 1.64µM | . | .[9.22 µM] | . | 4.11µM
CCOc1ccc(-c2cn[nH]c2N)cc1 | . | 18µM | ? | . | .
Cc1c(CC(=O)O)c(=O)oc2cc3occ(-c4ccccc4)c3cc12 | . | ? | . | . | .
COc1ccccc1CC(=O)N(Cc1ccccc1)c1cccc(C)c1 | . | . | . | . | .
Cc1nn(-c2ccccc2)c(Cl)c1/C=C(\C#N)C(=O)NC(C)C | ? | 23µM | ? | . | ?
C=CCn1c(SCc2c(C)noc2C)nc2sc3c(c2c1=O)CCCC3 | 18.4µM | 9.2µM | ? | 23.1µM | 18.4µM
Cc1c(C#N)c(NC(=O)CCl)n(Cc2ccc(F)cc2)c1C | ? | ? | ? | . | ?
COc1cccc(CN2C(=O)c3cccc(N)c3C2=O)c1 | . | 18µM | ? | . | .
CCCCNC(=O)c1ccc2nc(CC)c(N(CC)CCN(C)C)n2c1 | / | / | / | . | .
CN([C@@H](Cc1ccc(OS(=O)(=O)c2cccc3cnccc23)cc1)C(=O)N1CCN(c2ccccc2)CC1)S(=O)(=O)c1cccc2cnccc12 | 9.2µM | . | ? | . | .
N#CC1=C(N)N2C(=C(C#N)C1c1cccc(Br)c1)Nc1ccccc12 (stereo unspecified) | 2.9µM | 21µM | 15µM | 5.8µM | ?
COc1ccc(-c2cc(=O)oc3cc(OC(=O)C4CCCCC4)c(Cl)cc23)cc1 | 3.3µM | 12µM | 12µM | . | .
Cc1cccc(C)c1NC(=O)C(c1ccccc1)N(C)CCc1ccccc1 (stereo unspecified) | / | / | / | . | .
C[C@H]1CCCCO[C@H](CN(C)Cc2ccccc2)[C@@H](C)CN([C@@H](C)CO)C(=O)c2cc(NC(=O)CCC(F)(F)F)ccc2O1 | / | / | / | . | .
CCNC(=S)Nc1ccc(N(c2ccccc2)C(C)C)cc1 | . | ? | . | 13µM | 21µM
Cc1c(C(=O)OCC(=O)N(C)Cc2ccc(Cl)cc2)oc2ccccc12 | . | . | ? | . | .
CCn1cc(C(=O)NC(C)CCc2ccccc2)c(=O)c2cc(S(=O)(=O)N(C)C)ccc21 (stereo unspecified) | 20.6µM | . | . | . | .
Cc1ccc(-c2cc(C(F)(F)F)n3nc(C(=O)Nc4sc5c(c4C#N)CCC(C)C5)cc3n2)cc1 (stereo unspecified) | / | / | / | . | ?
Cc1nc2sccn2c1-c1csc(NCc2ccccc2)n1 | . | . | . | 13µM | ?
CCOC(=O)c1cnc(-n2nc(C)cc2C)nc1Nc1ccc(N(C)C)cc1 | 14.6µM | . | . | . | ?
Cc1ccc(S(=O)(=O)N(C)c2ccc(OC(=O)c3cccs3)cc2)cc1 | . | . | . | . | .
COc1ccc(Cc2nnc(NC(=O)c3ccccc3[N+](=O)[O-])s2)cc1 | . | 23µM | . | . | .
COc1ccc(Cl)cc1Cn1c(C)c(C(=O)NCc2cccc([N+](=O)[O-])c2)sc1=O | / | / | / | ? | .
CC(C)C(NC(=O)CSCc1ccc([N+](=O)[O-])cc1)C(C)C | . | ? | . | 18.4µM | .
COc1ccccc1-c1cc2nc(-c3ccccc3)cc(N3CCN(C(=O)c4ccoc4)CC3)n2n1 | / | / | / | 9.2µM | ?
